Source: the supplement of paper PMC12669032

How the values were obtained:
Experiment in all cases: growth AUC relative to DMSO control (median of replicates) (fraction); higher = more growth (less inhibition), active = hit call of the paper
Conditions in all cases: 20 µM; 24 h;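 active = AUC reduced over 20% with Padj below 0.05 in at least 2 of 3 replicates; inactive = otherwise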
Akkermansia muciniphila = system: Akkermansia muciniphila
How it was run: (§1)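 Each value is the median of three biological replicates, grown on separate days, of a gut bacterial monoculture incubated anaerobically at 37 °C in mGAM with 20 µM compound (1% DMSO). Cultures started at OD600 0.05 and were read at OD600 hourly for 24 h, with the minimum OD set to 0. Area under the growth curve was normalised to the plate median of solvent-only wells, or to row and column medians on the industrial chemical plate.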

Bacteroides caccae = system: Bacteroides caccae
How it was run: as §1

Bacteroides clarus = system: Bacteroides clarus
How it was run: as §1

Bacteroides dorei = system: Bacteroides dorei
How it was run: as §1

Bacteroides stercoris = system: Bacteroides stercoris
How it was run: as §1

[1] = system: Bacteroides thetaiotaomicron
How it was run: as §1

Bacteroides uniformis = system: Bacteroides uniformis
How it was run: as §1

[2] = system: Bifidobacterium longum subsp. longum
How it was run: as §1

Clostridium difficile = system: Clostridium difficile
How it was run: as §1

Collinsella aerofaciens = system: Collinsella aerofaciens
How it was run: as §1

Coprococcus comes = system: Coprococcus comes
How it was run: as §1

Escherichia coli ED1a = system: Escherichia coli ED1a
How it was run: as §1

Escherichia coli IAI1 = system: Escherichia coli IAI1
How it was run: as §1

Eubacterium rectale = system: Eubacterium rectale
How it was run: as §1

[3] = system: Fusobacterium nucleatum subsp. animalis
How it was run: as §1

Lactobacillus gasseri = system: Lactobacillus gasseri
How it was run: as §1

Lactobacillus paracasei = system: Lactobacillus paracasei
How it was run: as §1

Odoribacter splanchnicus = system: Odoribacter splanchnicus
How it was run: as §1

[4] = system: Parabacteroides distasonis
How it was run: as §1

Parabacteroides merdae = system: Parabacteroides merdae
How it was run: as §1

Measured: growth AUC

CC(C)CNC(=O)N1CCNC1=O
inactive: Akkermansia muciniphila 1.09 | Bacteroides caccae 0.975 | Bacteroides clarus 1.02 | Bacteroides dorei 0.96 | Bacteroides stercoris 1.18 | [1] 1.02 | Bacteroides uniformis 1.02 | [2] 1.04 | Clostridium difficile 1.04 | Collinsella aerofaciens 1.08 | Coprococcus comes 1.01 | Escherichia coli ED1a 1.02 | Escherichia coli IAI1 1.02 | Eubacterium rectale 1.02 | [3] 1.07 | Lactobacillus gasseri 1.05 | Lactobacillus paracasei 1.04 | Odoribacter splanchnicus 1.06 | [4] 0.956 | Parabacteroides merdae 1.01

ClC(COCC(Cl)C(Cl)(Cl)Cl)C(Cl)(Cl)Cl (stereo not given)
inactive: Akkermansia muciniphila 0.875 | Bacteroides caccae 0.969 | Bacteroides clarus 0.942 | Bacteroides dorei 1.01 | Bacteroides stercoris 0.952 | [1] 0.91 | Bacteroides uniformis 0.918 | [2] 0.967 | Clostridium difficile 1.02 | Collinsella aerofaciens 1.05 | Coprococcus comes 0.976 | Escherichia coli ED1a 1.01 | Escherichia coli IAI1 0.983 | Eubacterium rectale 0.92 | [3] 0.992 | Lactobacillus gasseri 1.11 | Lactobacillus paracasei 1.08 | Odoribacter splanchnicus 0.971 | [4] 0.98 | Parabacteroides merdae 0.932

O=C1NC(=O)c2ccccc21
inactive: Akkermansia muciniphila 1.09 | Bacteroides caccae 0.873 | Bacteroides clarus 1.02 | Bacteroides dorei 1 | Bacteroides stercoris 1.31 | [1] 1 | Bacteroides uniformis 1.01 | [2] 1.04 | Clostridium difficile 1.01 | Collinsella aerofaciens 0.982 | Coprococcus comes 1.02 | Escherichia coli ED1a 1.02 | Escherichia coli IAI1 1.02 | Eubacterium rectale 0.984 | [3] 1.05 | Lactobacillus gasseri 1.06 | Lactobacillus paracasei 1.04 | Odoribacter splanchnicus 0.89 | [4] 1.02 | Parabacteroides merdae 1.02

O=C(O)CNC(=O)c1cnccc1C(F)(F)F
inactive: Akkermansia muciniphila 1.02 | Bacteroides caccae 1 | Bacteroides clarus 1.02 | Bacteroides dorei 0.976 | Bacteroides stercoris 1.07 | [1] 0.99 | Bacteroides uniformis 1.02 | [2] 1.06 | Clostridium difficile 0.924 | Collinsella aerofaciens 0.989 | Coprococcus comes 0.96 | Escherichia coli ED1a 1.03 | Escherichia coli IAI1 1.02 | Eubacterium rectale 1.01 | [3] 1.14 | Lactobacillus gasseri 0.903 | Lactobacillus paracasei 1.11 | Odoribacter splanchnicus 1.02 | [4] 1.03 | Parabacteroides merdae 0.992

CN(C)C(=O)NC1CCCCCCC1
inactive: Akkermansia muciniphila 0.984 | Bacteroides caccae 1.01 | Bacteroides clarus 1.01 | Bacteroides dorei 0.996 | Bacteroides stercoris 1.09 | [1] 0.99 | Bacteroides uniformis 0.972 | [2] 1.01 | Clostridium difficile 1.03 | Collinsella aerofaciens 1.01 | Coprococcus comes 1.03 | Escherichia coli ED1a 0.999 | Escherichia coli IAI1 0.998 | Eubacterium rectale 1.06 | [3] 1.04 | Lactobacillus gasseri 1.04 | Lactobacillus paracasei 0.978 | Odoribacter splanchnicus 0.948 | [4] 1.02 | Parabacteroides merdae 1.01

N#Cc1ccc(CC(=NNC(=O)Nc2ccc(OC(F)(F)F)cc2)c2cccc(C(F)(F)F)c2)cc1 (mixture of isomers)
inactive: Akkermansia muciniphila 1 | Bacteroides caccae 1.03 | Bacteroides clarus 1.02 | Bacteroides dorei 1.03 | Bacteroides stercoris 0.988 | [1] 1.02 | Bacteroides uniformis 1.02 | [2] 0.999 | Clostridium difficile 1.01 | Collinsella aerofaciens 1.03 | Coprococcus comes 0.991 | Escherichia coli ED1a 0.986 | Escherichia coli IAI1 1.02 | Eubacterium rectale 0.963 | [3] 1.12 | Lactobacillus gasseri 1.15 | Lactobacillus paracasei 0.959 | Odoribacter splanchnicus 1.02 | [4] 0.999 | Parabacteroides merdae 0.936

CCCCCCCCc1c(CC)nc2ncnn2c1N
inactive: Akkermansia muciniphila 1.05 | Bacteroides caccae 1.03 | Bacteroides clarus 0.991 | Bacteroides dorei 0.989 | Bacteroides stercoris 0.953 | [1] 0.97 | Bacteroides uniformis 0.973 | [2] 0.995 | Clostridium difficile 0.972 | Collinsella aerofaciens 0.926 | Coprococcus comes 1.01 | Escherichia coli ED1a 0.986 | Escherichia coli IAI1 0.978 | Eubacterium rectale 0.988 | [3] 1.04 | Lactobacillus gasseri 0.904 | Lactobacillus paracasei 0.931 | Odoribacter splanchnicus 0.989 | [4] 0.946 | Parabacteroides merdae 0.964

O=C(O)Cc1cccc2ccccc12
inactive: Akkermansia muciniphila 0.984 | Bacteroides caccae 0.985 | Bacteroides clarus 0.969 | Bacteroides dorei 0.971 | Bacteroides stercoris 0.963 | [1] 1 | Bacteroides uniformis 1.04 | [2] 1.03 | Clostridium difficile 0.994 | Collinsella aerofaciens 0.968 | Coprococcus comes 0.941 | Escherichia coli ED1a 0.959 | Escherichia coli IAI1 0.991 | Eubacterium rectale 1.02 | [3] 1.01 | Lactobacillus gasseri 0.949 | Lactobacillus paracasei 1.02 | Odoribacter splanchnicus 0.953 | [4] 0.987 | Parabacteroides merdae 1.01

CC(C)NS(=O)(=O)NC(=O)c1cc(-n2c(=O)cc(C(F)(F)F)[nH]c2=O)c(F)cc1Cl
inactive: Akkermansia muciniphila 1.11 | Bacteroides caccae 1.04 | Bacteroides clarus 1.01 | Bacteroides dorei 1.01 | Bacteroides stercoris 0.984 | [1] 0.991 | Bacteroides uniformis 1.02 | [2] 0.993 | Clostridium difficile 1.02 | Collinsella aerofaciens 0.994 | Coprococcus comes 0.998 | Escherichia coli ED1a 1.02 | Escherichia coli IAI1 1.03 | Eubacterium rectale 1.01 | [3] 1.03 | Lactobacillus gasseri 0.974 | Lactobacillus paracasei 0.991 | Odoribacter splanchnicus 0.977 | [4] 1.05 | Parabacteroides merdae 0.983

CCCCOCCOC(=O)COc1ccc(Cl)cc1Cl
inactive: Akkermansia muciniphila 1.09 | Bacteroides caccae 0.966 | Bacteroides clarus 0.991 | Bacteroides dorei 0.867 | Bacteroides stercoris 0.952 | [1] 0.98 | Bacteroides uniformis 0.93 | [2] 0.984 | Clostridium difficile 0.993 | Collinsella aerofaciens 0.96 | Coprococcus comes 0.982 | Escherichia coli ED1a 0.983 | Escherichia coli IAI1 0.983 | Eubacterium rectale 1.1 | [3] 0.92 | Lactobacillus gasseri 0.88 | Lactobacillus paracasei 0.962 | Odoribacter splanchnicus 0.97 | Parabacteroides merdae 0.954
active: [4] 0.721

COc1cc(OC)c(Cl)cc1N
inactive: Akkermansia muciniphila 0.954 | Bacteroides caccae 0.994 | Bacteroides clarus 0.995 | Bacteroides dorei 1.02 | Bacteroides stercoris 1.09 | [1] 1.01 | Bacteroides uniformis 1.01 | [2] 0.912 | Clostridium difficile 1.01 | Collinsella aerofaciens 1.03 | Coprococcus comes 1.03 | Escherichia coli ED1a 1 | Escherichia coli IAI1 1.01 | Eubacterium rectale 1.03 | [3] 1.14 | Lactobacillus gasseri 0.969 | Lactobacillus paracasei 1.04 | Odoribacter splanchnicus 1.04 | [4] 1.02 | Parabacteroides merdae 1.04

CCCCOC(=O)COc1ccc(Cl)cc1Cl
inactive: Akkermansia muciniphila 1.06 | Bacteroides caccae 0.975 | Bacteroides clarus 1.02 | Bacteroides dorei 0.996 | Bacteroides stercoris 1.09 | [1] 0.987 | Bacteroides uniformis 1.02 | [2] 0.965 | Clostridium difficile 0.999 | Collinsella aerofaciens 0.957 | Coprococcus comes 0.991 | Escherichia coli ED1a 0.981 | Escherichia coli IAI1 1.03 | Eubacterium rectale 0.979 | [3] 1.08 | Lactobacillus gasseri 1.06 | Lactobacillus paracasei 0.839 | Odoribacter splanchnicus 0.946 | [4] 0.994 | Parabacteroides merdae 0.979

Cc1cc(C2CC2)nc(Nc2ccc(O)cc2)n1
inactive: Akkermansia muciniphila 0.829 | Bacteroides caccae 0.999 | Bacteroides clarus 0.967 | Bacteroides dorei 0.994 | Bacteroides stercoris 0.968 | [1] 0.943 | Bacteroides uniformis 0.957 | [2] 1.04 | Clostridium difficile 0.982 | Collinsella aerofaciens 0.975 | Coprococcus comes 0.998 | Escherichia coli ED1a 0.989 | Escherichia coli IAI1 1.01 | Eubacterium rectale 0.903 | [3] 0.955 | Lactobacillus gasseri 1.19 | Lactobacillus paracasei 1.01 | Odoribacter splanchnicus 0.965 | [4] 1.03 | Parabacteroides merdae 0.982

COc1cc(OC)nc(NC(=O)NS(=O)(=O)c2c(-c3nnn(C)n3)cnn2C)n1
inactive: Akkermansia muciniphila 1.13 | Bacteroides caccae 0.99 | Bacteroides clarus 1 | Bacteroides dorei 0.94 | Bacteroides stercoris 1.08 | [1] 1.01 | Bacteroides uniformis 1 | [2] 1.01 | Clostridium difficile 0.961 | Collinsella aerofaciens 0.978 | Coprococcus comes 1.01 | Escherichia coli ED1a 1.01 | Escherichia coli IAI1 0.988 | Eubacterium rectale 1.1 | [3] 1.02 | Lactobacillus gasseri 0.873 | Lactobacillus paracasei 1.04 | Odoribacter splanchnicus 1.03 | [4] 0.845 | Parabacteroides merdae 1.03

COc1ccc(NC(=O)N(C)C)cc1Cl
inactive: Akkermansia muciniphila 0.982 | Bacteroides caccae 0.975 | Bacteroides clarus 1 | Bacteroides dorei 1.01 | Bacteroides stercoris 0.891 | [1] 0.995 | Bacteroides uniformis 1.02 | [2] 1.11 | Clostridium difficile 0.995 | Collinsella aerofaciens 0.94 | Coprococcus comes 1.03 | Escherichia coli ED1a 0.981 | Escherichia coli IAI1 0.957 | Eubacterium rectale 1.01 | [3] 0.973 | Lactobacillus gasseri 0.916 | Lactobacillus paracasei 1.02 | Odoribacter splanchnicus 1.1 | [4] 0.99 | Parabacteroides merdae 0.916

Br[C@@H]1CC[C@H](Br)[C@H](Br)CC[C@@H](Br)[C@@H](Br)CC[C@H]1Br
active: Bacteroides stercoris 0.528 | Eubacterium rectale 0.773 | [4] 0.232 | Parabacteroides merdae 0.351
inactive: Akkermansia muciniphila 1 | Bacteroides caccae 1.01 | Bacteroides clarus 0.901 | Bacteroides dorei 0.999 | [1] 1.01 | Bacteroides uniformis 1.01 | [2] 0.919 | Clostridium difficile 1.02 | Collinsella aerofaciens 1 | Coprococcus comes 1.05 | Escherichia coli ED1a 0.985 | Escherichia coli IAI1 1 | [3] 0.974 | Lactobacillus gasseri 0.789 | Lactobacillus paracasei 0.976 | Odoribacter splanchnicus 1.08
